# Measurements published in PubChem BioAssay (Tox21).
# Several values for one entry are separate records, joined by “and”; a condition that tells them apart may be missing. Equal values may be shown once. More than one record can exist for a structure, and the calls need not agree. Activity calls are given as the source filed them. A call without a number means that no potency is given here. Unless noted, the call rests on the fitted dose curve; in most records, active means well fitted curve in the direction sought with a large enough effect in the repeat runs; inconclusive means weak or mixed curves; inactive means no such curve, though single readings can be large; an effect the other way counts as inactive or inconclusive.
# How the values were obtained:
# [1] = qHTS assay to identify small molecule antagonists of the glucocorticoid receptor (GR) signaling pathway - cell viability counter screen (AID 720693); further: nearly all actives have a fitted effect of over 55% in size; further: potency means the concentration at half of the fitted maximal effect
# [2] = qHTS assay for identifying genotoxic compounds that show differential cytotoxicity against isogenic chicken DT40 cell lines with known DNA damage response pathways - wild type cell line (AID 743012); further: nearly all actives have a fitted effect of over 60% in size; further: potency means the concentration at half of the fitted maximal effect
# Outline: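 Quantitative HTS on parental DT40 cells: 40 h compound treatment at 37 C/5% CO2, with viability then determined by CellTiter-Glo luminescence. Values serve as the DNA repair-proficient reference for differential cytotoxicity.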
# [3] = qHTS assay for identifying genotoxic compounds that show differential cytotoxicity against isogenic chicken DT40 cell lines with known DNA damage response pathways - Rev3 mutant cell line (AID 743014); further: nearly all actives have a fitted effect of over 55% in size; further: potency means the concentration at half of the fitted maximal effect
# [4] = qHTS assay for identifying genotoxic compounds that show differential cytotoxicity against isogenic chicken DT40 cell lines with known DNA damage response pathways - Rad54/Ku70 mutant cell line (AID 743015); further: nearly all actives have a fitted effect of over 60% in size; further: potency means the concentration at half of the fitted maximal effect
# [5] = biological target: Androgen receptor (Homo sapiens) (UniProt P10275); test: qHTS assay to identify small molecule antagonists of the androgen receptor (AR) signaling pathway (AID 743035; active means well fitted inhibition curve with a large enough effect in the signal ratio in the repeat runs, not every such curve was filed as active; inconclusive means weak or mixed curves, or effect the other way; inactive means no such curve, though single readings can be large or run the other way; the % refers to the signal ratio)
# Chain of Androgen receptor (Homo sapiens) (P10275 whole entry, looked up): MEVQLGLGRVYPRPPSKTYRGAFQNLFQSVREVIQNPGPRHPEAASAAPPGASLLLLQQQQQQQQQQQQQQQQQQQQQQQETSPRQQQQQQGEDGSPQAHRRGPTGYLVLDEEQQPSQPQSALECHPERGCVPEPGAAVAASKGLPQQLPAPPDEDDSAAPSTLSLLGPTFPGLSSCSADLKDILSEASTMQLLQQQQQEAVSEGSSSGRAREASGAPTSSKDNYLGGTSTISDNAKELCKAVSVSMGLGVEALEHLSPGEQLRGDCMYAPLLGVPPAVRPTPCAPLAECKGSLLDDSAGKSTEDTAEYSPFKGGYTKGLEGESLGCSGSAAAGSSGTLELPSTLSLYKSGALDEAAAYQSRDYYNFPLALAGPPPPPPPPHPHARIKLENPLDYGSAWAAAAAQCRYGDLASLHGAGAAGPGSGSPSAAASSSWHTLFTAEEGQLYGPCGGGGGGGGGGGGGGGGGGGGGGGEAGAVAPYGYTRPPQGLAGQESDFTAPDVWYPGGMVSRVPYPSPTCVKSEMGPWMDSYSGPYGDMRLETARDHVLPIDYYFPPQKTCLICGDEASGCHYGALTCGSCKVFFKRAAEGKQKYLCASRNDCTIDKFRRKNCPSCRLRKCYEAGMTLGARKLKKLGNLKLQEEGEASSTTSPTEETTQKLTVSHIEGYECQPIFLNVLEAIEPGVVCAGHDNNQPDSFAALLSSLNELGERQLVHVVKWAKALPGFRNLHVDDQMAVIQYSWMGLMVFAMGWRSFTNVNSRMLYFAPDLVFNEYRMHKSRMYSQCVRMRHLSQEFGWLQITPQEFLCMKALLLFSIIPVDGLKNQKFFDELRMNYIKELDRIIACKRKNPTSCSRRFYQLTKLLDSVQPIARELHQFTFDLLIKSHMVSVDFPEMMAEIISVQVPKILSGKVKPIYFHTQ
# Outline: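 Cell line: GeneBLAzer AR-UAS-bla GripTite (HEK293). Stimulus: R1881 added after compound. Exposure: 16 h, 37C, 5% CO2. Readout: LiveBLAzer B/G FRET fluorescence after 2 h at room temperature.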
# [6] = biological target: Androgen receptor (Homo sapiens) (UniProt P10275); test: qHTS assay to identify small molecule agonists of the androgen receptor (AR) signaling pathway (AID 743036; active means well fitted activation curve with a large enough effect in the signal ratio in the repeat runs, with a control signal flat, not every such curve was filed as active; inconclusive means weak or mixed curves, or effect the other way; inactive means no such curve, though single readings can be large or run the other way; the % refers to the signal ratio)
# Outline: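 In this Tox21 qHTS, 2,000 HEK293 AR-bla cells per well were incubated with compounds for 16 h at 37C and 5% CO2. Fluorescence intensity was recorded 2 h after adding LiveBLAzer B/G FRET substrate at room temperature.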
# [7] = biological target: Androgen receptor (Homo sapiens) (UniProt P10275); test: qHTS assay to identify small molecule agonists of the androgen receptor (AR) signaling pathway using the MDA cell line (AID 743040; further: nearly all actives have a fitted effect of over 20% in size)
# Outline: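 MDA-kb2 breast carcinoma cells stably carrying an MMTV-driven luciferase reporter (AR- and GR-responsive) were seeded and held 5 h at 37C, 0% CO2, then exposed to compounds in DMSO for 16 h. Luminescence was read 30 min after ONE-Glo addition.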
# [8] = qHTS assay to identify small molecule antagonists of the androgen receptor (AR) signaling pathway using the MDA cell line - cell viability counter screen (AID 743041; further: nearly all actives have a fitted effect of over 45% in size)
# Outline: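 MDA-kb2 AR-luc human breast carcinoma cells (MMTV-luciferase, AR/GR responsive) were treated with compounds plus R1881 agonist for 16 h at 37 °C. Viability was read as CellTiter-Fluor fluorescence in the same wells as the reporter assay.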
# [9] = biological target: Androgen receptor (Homo sapiens) (UniProt P10275); test: qHTS assay to identify small molecule antagonists of the androgen receptor (AR) signaling pathway using the MDA cell line (AID 743042; further: nearly all actives have a fitted effect of over 55% in size)
# Outline: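 MDA-kb2 cells (human breast carcinoma, stably carrying an MMTV-luciferase reporter responsive to AR and GR) were plated at 3,000 cells/well and preincubated 5 hr at 37C, then given compound plus R1881 agonist for 16 h. ONE-Glo luminescence was read.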
# [10] = qHTS assay to identify small molecule antagonists of the thyroid receptor (TR) signaling pathway - cell viability counter screen (AID 743064); further: nearly all actives have a fitted effect of over 50% in size; further: potency means the concentration at half of the fitted maximal effect
# Outline: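 Counter screen for cytotoxicity: compound plus T3 (1 nM final) on GH3.TRE-Luc cells, 23.5 h at 37 °C, then fluorescence viability readout with CellTiter-Fluor.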
# [11] = tested on: thyroid hormone receptor (rat, GH3 cells); test: qHTS assay to identify small molecule agonists of the thyroid receptor (TR) signaling pathway (AID 743066; calls by dose curve)
# [12] = biological target: Estrogen receptor (Homo sapiens) (UniProt P03372); test: qHTS assay to identify small molecule antagonists of the estrogen receptor alpha (ER-alpha) signaling pathway (AID 743069; active means well fitted curve in the direction sought with a large enough effect in the signal ratio in the repeat runs, not every such curve was filed as active; inconclusive means weak or mixed curves, or effect the other way; inactive means no such curve, though single readings can be large or run the other way; the % refers to the signal ratio; further: potency means the concentration at half of the fitted maximal effect)
# Chain of Estrogen receptor (Homo sapiens) (P03372 whole entry, looked up): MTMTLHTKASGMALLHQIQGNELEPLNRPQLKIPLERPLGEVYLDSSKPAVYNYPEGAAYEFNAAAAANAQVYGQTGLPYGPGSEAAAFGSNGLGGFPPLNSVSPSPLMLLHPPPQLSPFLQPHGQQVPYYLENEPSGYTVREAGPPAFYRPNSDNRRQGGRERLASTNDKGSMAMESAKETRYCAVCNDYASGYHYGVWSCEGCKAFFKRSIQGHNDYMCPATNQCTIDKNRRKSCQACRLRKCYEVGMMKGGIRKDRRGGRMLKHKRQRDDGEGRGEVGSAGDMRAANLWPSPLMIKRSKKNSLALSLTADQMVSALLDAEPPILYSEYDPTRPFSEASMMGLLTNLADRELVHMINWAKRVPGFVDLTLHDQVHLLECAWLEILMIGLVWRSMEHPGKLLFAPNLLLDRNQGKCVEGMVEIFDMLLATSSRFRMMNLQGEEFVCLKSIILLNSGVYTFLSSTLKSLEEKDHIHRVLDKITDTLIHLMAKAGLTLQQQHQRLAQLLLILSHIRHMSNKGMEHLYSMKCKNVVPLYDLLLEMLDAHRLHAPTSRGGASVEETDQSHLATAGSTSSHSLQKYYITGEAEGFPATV
# Outline: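 HEK293 cells stably carrying an ER-alpha-UAS-bla beta-lactamase reporter were pre-cultured overnight in 2% charcoal-stripped FBS medium. Test compounds in DMSO were added together with 17beta-estradiol for 18 hr at 37C. Read-out was fluorescence after 2 hr with LiveBLAzer B/G FRET substrate at room temperature.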
# [13] = qHTS assay to identify small molecule antagonists of the estrogen receptor alpha (ER-alpha) signaling pathway - cell viability counter screen (AID 743074; calls by dose curve; further: nearly all actives have a fitted effect of over 45% in size; further: potency means the concentration at half of the fitted maximal effect)
# [14] = biological target: Estrogen receptor (Homo sapiens) (UniProt P03372); test: qHTS assay to identify small molecule agonists of the estrogen receptor alpha (ER-alpha) signaling pathway (AID 743075; calls by dose curve; further: potency means the concentration at half of the fitted maximal effect)
# [15] = biological target: Estrogen receptor (Homo sapiens) (UniProt P03372); test: qHTS assay to identify small molecule agonists of the estrogen receptor alpha (ER-alpha) signaling pathway using the BG1 cell line (AID 743079); further: nearly all actives have a fitted effect of over 20% in size; further: potency means the concentration at half of the fitted maximal effect
# [16] = qHTS assay to identify small molecule antagonists of the estrogen receptor alpha (ER-alpha) signaling pathway using the BG1 cell line (AID 743080; calls by dose curve;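 further: BG1 cells stimulated with 17beta-estradiol alongside compound; nearly all actives have a fitted effect of over 25% in size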; further: potency means the concentration at half of the fitted maximal effect)
# Outline: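 Endogenous full-length ER-alpha in BG1-Luc-4E2 cells drives a stably integrated 4×ERE luciferase gene; compounds were tested against 17beta-estradiol over 21.5 h, with luminescence and multiplexed viability fluorescence recorded.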
# [17] = qHTS assay to identify small molecule antagonists of the estrogen receptor alpha (ER-alpha) signaling pathway using the BG1 cell line - cell viability counter screen (AID 743081);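 further: compound given together with 17beta-estradiol as the ER stimulus; series mostly up to about 70 µM; nearly all actives have a fitted effect of over 45% in size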
# [18] = biological target: Aromatase (Homo sapiens) (UniProt P11511); test: qHTS assay to identify aromatase inhibitors (AID 743083); further: nearly all actives have a fitted effect of over 55% in size; further: potency means the concentration at half of the fitted maximal effect
# Chain of Aromatase (Homo sapiens) (P11511 whole entry, looked up): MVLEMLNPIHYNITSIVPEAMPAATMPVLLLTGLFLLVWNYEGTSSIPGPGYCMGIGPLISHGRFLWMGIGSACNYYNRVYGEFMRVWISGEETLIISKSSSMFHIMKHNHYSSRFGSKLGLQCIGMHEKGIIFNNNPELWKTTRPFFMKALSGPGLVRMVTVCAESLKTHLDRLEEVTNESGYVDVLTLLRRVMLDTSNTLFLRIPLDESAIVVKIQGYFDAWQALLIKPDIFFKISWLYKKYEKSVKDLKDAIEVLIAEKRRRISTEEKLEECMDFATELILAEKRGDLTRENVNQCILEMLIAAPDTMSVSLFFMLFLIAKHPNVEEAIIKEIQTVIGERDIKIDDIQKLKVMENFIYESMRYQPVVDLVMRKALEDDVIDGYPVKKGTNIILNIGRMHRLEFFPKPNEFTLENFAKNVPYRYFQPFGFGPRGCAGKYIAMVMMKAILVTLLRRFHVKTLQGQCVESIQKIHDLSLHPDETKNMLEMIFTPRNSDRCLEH
# [19] = qHTS assay to identify small molecule antagonists of the androgen receptor (AR) signaling pathway - cell viability counter screen (AID 743033; further: nearly all actives have a fitted effect of over 45% in size; further: potency means the concentration at half of the fitted maximal effect)
# [20] = qHTS assay to identify small molecule antagonists of the thyroid receptor (TR) signaling pathway (AID 743065); further: nearly all actives have a fitted effect of over 55% in size; further: potency means the concentration at half of the fitted maximal effect
# Outline: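 GH3.TRE-Luc rat pituitary cells carrying two TR response elements driving luciferase were plated for 4 h, given compound plus 1 nM T3 (final), and incubated 23.5 h at 37 C. ONE-Glo luminescence measured reporter inhibition; CellTiter-Fluor fluorescence tracked cytotoxicity.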
smiles,measurement,setting,value
O=C(O)Cc1ccccc1Nc1c(Cl)cccc1Cl,Potency,[1],inactive
same,Potency,[2],inactive
same,Potency,[3],inactive and 61.1 µM (active)
same,Potency,[4],inactive and 68.6 µM (active)
same,Potency,[5],inactive
same,Potency,[6],inactive
same,outcome,[7],inactive
same,Potency,[8],inactive
same,Potency,[9],inactive
same,Potency,[10],inactive
same,outcome,[11],inactive
same,Potency,[12],inactive
same,Potency,[13],inactive
same,Potency,[14],inactive
same,Potency,[15],inactive
same,Potency,[16],inactive
same,Potency,[17],inactive
same,Potency,[18],inactive
CC(=O)[C@H]1CC[C@H]2[C@@H]3CCC4=CC(=O)CC[C@]4(C)[C@H]3CC[C@]12C,Potency,[1],3.87 µM (active)
same,Potency,[2],6.68 µM (active) and 13.6 µM (active) and 7.7 µM (active)
same,Potency,[3],9.44 µM (active) and 6.82 µM (active) and 6.86 µM (active)
same,Potency,[4],9.44 µM (active) and 12.1 µM (active) and 12.2 µM (active)
same,Potency,[19],inactive and 43.6 µM (active)
same,Potency,[10],60.8 µM (active)
same,Potency,[20],13.3 µM (active) and 21.6 µM (active) and 27.3 µM (active)
same,outcome,[11],inactive
same,Potency,[12],inactive
same,Potency,[13],inactive
same,Potency,[14],inactive
same,Potency,[15],inactive
same,Potency,[16],inactive and 54.2 µM (active) and 68.6 µM (active)
same,Potency,[17],inactive
same,Potency,[18],inactive
Nc1cc(Cl)c(O)c(Cl)c1,Potency,[1],inactive
same,Potency,[2],10.9 µM (active)
same,Potency,[3],15.4 µM (active)
same,Potency,[4],24.3 µM (active)
same,outcome,[7],inactive
same,Potency,[8],inactive
same,Potency,[9],inactive
same,outcome,[11],inactive
same,Potency,[13],inactive
same,Potency,[14],inactive
same,Potency,[15],inactive
same,Potency,[16],inactive
same,Potency,[17],inactive
same,Potency,[18],inactive
C=C(C)c1cccc(C(=C)C)c1,Potency,[1],inactive
same,Potency,[2],inactive
same,Potency,[3],inactive
same,Potency,[4],inactive
same,Potency,[19],inactive
same,Potency,[10],inactive
same,Potency,[20],inactive
same,outcome,[11],inactive
same,Potency,[12],inactive
same,Potency,[13],inactive
same,Potency,[14],inactive
same,Potency,[16],inactive
same,Potency,[18],inactive
COc1ccc2cc1Oc1ccc(cc1)C[C@H]1c3c(cc4c(c3Oc3cc5c(cc3OC)CCN(C)[C@@H]5C2)OCO4)CCN1C,Potency,[1],inactive
same,Potency,[2],7.5 µM (active)
same,Potency,[3],8.41 µM (active)
same,Potency,[4],8.41 µM (active)
same,outcome,[7],inactive
same,Potency,[9],inactive
same,Potency,[10],13.3 µM (active)
same,Potency,[12],inactive
same,Potency,[13],inactive
same,Potency,[14],inactive
same,Potency,[15],inactive
same,Potency,[16],inactive
same,Potency,[18],inactive
CCCCCCCCCCCCCC[N+](C)(C)Cc1ccccc1,Potency,[1],21.3 µM (active) and 24.9 µM (active)
same,Potency,[2],473 nM (active) and 621 nM (active)
same,Potency,[3],750 nM (active) and 493 nM (active)
same,Potency,[4],750 nM (active) and 493 nM (active)
same,Potency,[19],23.9 µM (active) and 7.03 µM (active)
same,Potency,[10],11.9 µM (active) and 13.9 µM (active)
same,outcome,[11],inactive
same,Potency,[13],21.3 µM (active) and 22.2 µM (active)
same,Potency,[14],inactive
same,Potency,[16],26.6 µM (active)
same,Potency,[17],inactive
same,Potency,[18],29.8 µM (active) and 13.9 µM (active)
O=S(=O)(O)c1ccccc1/C=C/c1ccc(-c2ccc(/C=C/c3ccccc3S(=O)(=O)O)cc2)cc1,Potency,[1],inactive
same,Potency,[2],inactive
same,Potency,[3],inactive
same,Potency,[4],inactive
same,Potency,[19],inactive
same,Potency,[8],inactive
same,Potency,[20],inactive
same,outcome,[11],inactive
same,Potency,[13],inactive
same,Potency,[15],inactive
same,Potency,[16],inactive
same,Potency,[18],inactive
C/C=C/C=C/COC(=O)C(C)C,Potency,[1],inactive
same,Potency,[2],13.7 µM (active)
same,Potency,[3],13.7 µM (active)
same,Potency,[4],17.2 µM (active)
same,Potency,[19],inactive
same,Potency,[8],inactive
same,outcome,[11],inactive
same,Potency,[13],inactive
same,Potency,[17],inactive
same,Potency,[18],68.6 µM (active)
O=C(O)CN(CCN(CC(=O)O)CC(=O)O)CC(=O)O,Potency,[1],inactive
same,Potency,[2],inactive
same,"activity, negative = cytotoxicity",[3],5.28% [at 3.82 µM] (inactive)
same,Potency,[4],inactive
same,Potency,[19],inactive
same,Potency,[13],inactive
same,Potency,[17],inactive
same,Potency,[18],inactive
CCC(CC)C(C)CCOC(C)=O (configuration not stated),Potency,[1],inactive
same,Potency,[2],inactive
same,Potency,[3],inactive
same,Potency,[4],inactive
same,Potency,[8],inactive
same,Potency,[10],inactive
same,Potency,[20],inactive
same,outcome,[11],inactive
same,Potency,[13],inactive
same,Potency,[17],inactive
same,Potency,[18],inactive
Cc1c(C)c2c(c(C)c1O)CC[C@@](C)(CCC[C@H](C)CCC[C@H](C)CCCC(C)C)O2,Potency,[1],inactive
same,Potency,[2],inactive
same,Potency,[3],inactive
same,Potency,[4],inactive
same,Potency,[19],inactive
same,Potency,[10],inactive
same,Potency,[20],inactive
same,outcome,[11],inactive
same,Potency,[13],inactive
same,Potency,[14],inactive
same,Potency,[15],inactive
same,Potency,[16],inactive
same,Potency,[17],inactive
same,Potency,[18],inactive
O[C@@H]([C@H](O)[C@H](O)CBr)[C@H](O)CBr,Potency,[1],inactive
same,Potency,[2],inactive
same,Potency,[3],inactive
same,Potency,[4],inactive
same,Potency,[8],inactive
same,Potency,[10],inactive
same,Potency,[20],inactive
same,outcome,[11],inactive
same,Potency,[12],inactive
same,Potency,[13],inactive
same,Potency,[14],inactive
same,Potency,[15],inactive
same,Potency,[16],inactive
same,Potency,[17],inactive
same,Potency,[18],inactive
O=C(c1ccc(O)c(O)c1)c1ccc(O)cc1O,Potency,[1],inactive
same,Potency,[2],43.2 µM (active)
same,Potency,[3],21.6 µM (active)
same,Potency,[4],8.62 µM (active)
same,Potency,[19],inactive
same,Potency,[8],inactive
same,outcome,[11],inactive
same,Potency,[12],34.6 µM [inconclusive] (active)
same,Potency,[13],inactive
same,Potency,[14],3.46 µM [inconclusive] (active)
same,Potency,[15],3.85 µM (active)
same,Potency,[16],inactive
